This is an account of results in the supplement of paper PMC11006884.

Of roughly 6,500 targets only a part is listed; those with a hit were picked by preference. About 2% of all pairs of compound and target were hits. A number with no mark means an inactive call.

Compound in this experiment: COC(=O)C#Cc1ccccc1 [methyl 3-phenylpropiolate]
In words: log2 ratio of iodoacetamide-alkyne labeling of the cysteine site, DMSO over compound (competition); higher = stronger covalent engagement of the cysteine by the compound, active = 1 or more. Particulars: 500 µM; treatment time 1 h; system: HEK293T cell lysate. In outline: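 Three replicates, each with duplicate channels, were prepared from HEK293T lysate (2 mg/mL) treated with vehicle or electrophile at 500 µM for 1 h at ambient temperature. Iodoacetamide alkyne was then applied for 1 h, and samples were clicked to sCIP-TMT reagents, pooled, trypsin-digested overnight at 37 °C, enriched on streptavidin, acid-eluted and analysed on Orbitrap Eclipse LC-MS/MS with FAIMS, with FragPipe quantification. The log2 competition ratio per cysteine is the mean control-channel divided by the mean compound-channel reporter intensity. Cysteines quantified in only one replicate were left out.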
As for SLFN11 C126 (UniProt Q7Z7L1), the “log2 ratio of iodoacetamide-alkyne labeling” value (shortened to “log2 ratio”) is 0.146.

Consider PRPF8 C435 (UniProt Q6P2Q9), for which the “log2 ratio” value was 1.24 (active).

With HEATR3 C173 (UniProt Q7Z4Q2), the “log2 ratio” value is 0.137.

In the case of DHX30 C461 (UniProt Q7L2E3), the “log2 ratio” value is 0.193.

As to PBK C112 (UniProt Q96KB5), the “log2 ratio” value was 0.35.

With UniProt Q96L50_C246, the “log2 ratio” value is 0.109.

With NCAPG C751 (UniProt Q9BPX3), the “log2 ratio” value was 0.416.

For ANKRD40 C358 (UniProt Q6AI12), the “log2 ratio” value was 1.2 (active).

For MTHFD1L C778 (UniProt Q6UB35), the “log2 ratio” value is 1.1 (active).

For the target UniProt Q96BD8_C10, the “log2 ratio” value was 0.363.

As for ISCA2 C144 (UniProt Q86U28), the “log2 ratio” value is 1.59 (active).

Regarding FAM122B C155 (UniProt Q7Z309), the “log2 ratio” value was 1.05 (active).

Turning to ANKRD11 C1845 (UniProt Q6UB99), the “log2 ratio” value was 1.24 (active).
